Records with an inconclusive call do not appear. Entries that show only a call come without a potency. Active and inactive are the calls of the source. The call rests on the fitted dose curve; in most records, active means well fitted inhibition curve with a large enough effect; inconclusive means small, poorly fitted or top-dose-only effect; inactive means flat fitted curve, though single readings scatter.
Potency means the concentration at half of the fitted maximal effect.

The subject of the first assay is CP260. Briefly: qHTS profiling for inhibitors of Plasmodium falciparum proliferation (AID 504749). Further: nearly all actives have a fitted effect of over 60% in size. Particulars: P. falciparum in erythrocytes, SYBR Green DNA, 72 h; series mostly up to 28.7 µM. The method in brief: (§1)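 Readout was DNA-dye fluorescence from lysed cultures, ex 485/em 535 nm. Parasitized red cells had grown 72 h with compound; data scaled between 0.29 uM artemisinin and DMSO wells and corrected using vehicle-only plates.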
(qHTS replaces the single test concentration by a dilution series.)
On to `CO/N=C(/C(=O)N[C@@H]1C(=O)N2C(C(=O)O)=CCS[C@H]12)c1csc(N)n1`, for which the Potency result is “inactive”.
Still for that read-out and setting: the same measure for `Cc1cc(CC(C)CC(C)(C)C)n(O)c(=O)c1` (stereo not given): 3.16 µM (active); for `CC1CCC(C(C)C)C(OC(=O)c2ccccc2O)C1` (stereo not given): “inactive”.
Same read-out and setting: as for `CO[C@@H]1[C@@H](OC2OC(C)C(OC3CC(C)(O)C(OC(=O)CC(C)C)C(C)O3)C(N(C)C)C2O)[C@@H](CC=O)C[C@@H](C)C(=O)/C=C\C2O[C@H]2C[C@@H](C)OC(=O)C[C@H]1OC(C)=O` (stereo not given in full), the figure is 7.94 µM (active).
The same measure, in the same setting: as for `CCC(=O)O[C@@H](OP(=O)(CCCCc1ccccc1)CC(=O)N1C[C@H](C2CCCCC2)C[C@H]1C(=O)O)C(C)C` (stereo not given in full), the entry is “inactive”; as for `CC(=O)O[C@@]12CO[C@@H]1C[C@H](O)[C@@]1(C)C(=O)[C@H](O)C3=C(C)[C@@H](OC(=O)C(O)[C@@H](NC(=O)OC(C)(C)C)c4ccccc4)C[C@@](O)([C@@H](OC(=O)c4ccccc4)[C@H]21)C3(C)C` (stereo not given in full), 0.0251 µM (active).
In the case of `CC1(C)S[C@@H]2[C@H](NC(=O)COc3ccccc3)C(=O)N2[C@H]1C(=O)O`, the Potency entry is “inactive”.
The same measure, in the same setting: as for `CCN1/C(=C/C=C/C=C/c2sc3ccccc3[n+]2CC)Sc2ccccc21`, the figure is 0.631 µM (active).
Same read-out and setting: the same measure for `O=NCc1ccc([N+](=O)[O-])o1`: “inactive”.

The subject of a further assay is CP262. The assay is described as above. As to conditions: P. falciparum in erythrocytes, SYBR Green DNA, 72 h; series mostly up to 28.7 µM. In outline:
as §1
On to `CO/N=C(/C(=O)N[C@@H]1C(=O)N2C(C(=O)O)=CCS[C@H]12)c1csc(N)n1`, for which the Potency entry is “inactive”.
Consider `Cc1cc(CC(C)CC(C)(C)C)n(O)c(=O)c1` (stereo not given), for which the Potency was 3.38 µM (active).
Still for that read-out and setting: the same measure for `CC1CCC(C(C)C)C(OC(=O)c2ccccc2O)C1` (stereo not given): “inactive”; for `CC(C)(CO)C(O)C(=O)NCCCC(=O)O` (stereo not given): “inactive”; for `CCC(=O)O[C@@H](OP(=O)(CCCCc1ccccc1)CC(=O)N1C[C@H](C2CCCCC2)C[C@H]1C(=O)O)C(C)C` (stereo not given in full): “inactive”.
As for `CC(=O)O[C@@]12CO[C@@H]1C[C@H](O)[C@@]1(C)C(=O)[C@H](O)C3=C(C)[C@@H](OC(=O)C(O)[C@@H](NC(=O)OC(C)(C)C)c4ccccc4)C[C@@](O)([C@@H](OC(=O)c4ccccc4)[C@H]21)C3(C)C` (stereo not given in full), the Potency is 0.0338 µM (active).
`CC1(C)S[C@@H]2[C@H](NC(=O)COc3ccccc3)C(=O)N2[C@H]1C(=O)O`: the Potency entry is “inactive”.
With `CCN1/C(=C/C=C/C=C/c2sc3ccccc3[n+]2CC)Sc2ccccc21`, the Potency result was “inactive”.
The same measure, in the same setting: the same measure for `Nc1nc(Cl)nc2c1ncn2C1CC(O)C(CO)O1` (stereo not given): “inactive”; for `O=NCc1ccc([N+](=O)[O-])o1`: “inactive”.

A further assay concerns CP265. The assay is described as above. As to conditions: P. falciparum in erythrocytes, SYBR Green DNA, 72 h; series mostly up to 28.7 µM. In outline:
as §1
For `CO/N=C(/C(=O)N[C@@H]1C(=O)N2C(C(=O)O)=CCS[C@H]12)c1csc(N)n1`, the Potency result was “inactive”.
Same read-out and setting: the same measure for `Cc1cc(CC(C)CC(C)(C)C)n(O)c(=O)c1` (stereo not given): 2.82 µM (active); for `CC1CCC(C(C)C)C(OC(=O)c2ccccc2O)C1` (stereo not given): “inactive”.
Turning to `CC(C)(CO)C(O)C(=O)NCCCC(=O)O` (stereo not given), the Potency was 0.0141 µM (active).
On the same count and under the same terms, the same measure for `CO[C@@H]1[C@@H](OC2OC(C)C(OC3CC(C)(O)C(OC(=O)CC(C)C)C(C)O3)C(N(C)C)C2O)[C@@H](CC=O)C[C@@H](C)C(=O)/C=C\C2O[C@H]2C[C@@H](C)OC(=O)C[C@H]1OC(C)=O` (stereo not given in full): 11.2 µM (active); for `CCC(=O)O[C@@H](OP(=O)(CCCCc1ccccc1)CC(=O)N1C[C@H](C2CCCCC2)C[C@H]1C(=O)O)C(C)C` (stereo not given in full): “inactive”; for `CC(=O)O[C@@]12CO[C@@H]1C[C@H](O)[C@@]1(C)C(=O)[C@H](O)C3=C(C)[C@@H](OC(=O)C(O)[C@@H](NC(=O)OC(C)(C)C)c4ccccc4)C[C@@](O)([C@@H](OC(=O)c4ccccc4)[C@H]21)C3(C)C` (stereo not given in full): 0.0794 µM (active).
Same read-out and setting: the same measure for `CC1(C)S[C@@H]2[C@H](NC(=O)COc3ccccc3)C(=O)N2[C@H]1C(=O)O`: “inactive”.
Still for that read-out and setting: as for `CCN1/C(=C/C=C/C=C/c2sc3ccccc3[n+]2CC)Sc2ccccc21`, the figure is 5.01 µM (active).
On to `O=NCc1ccc([N+](=O)[O-])o1`, for which the Potency result was “inactive”.

For the next assay, the system named is CP266. The description is as above. Particulars: P. falciparum in erythrocytes, SYBR Green DNA, 72 h; series mostly up to 28.7 µM. The method in brief: as §1
With `CO/N=C(/C(=O)N[C@@H]1C(=O)N2C(C(=O)O)=CCS[C@H]12)c1csc(N)n1`, the Potency result is “inactive”.
Take `Cc1cc(CC(C)CC(C)(C)C)n(O)c(=O)c1` (stereo not given): the Potency was 3.79 µM (active).
Still for that read-out and setting: the same measure for `CC1CCC(C(C)C)C(OC(=O)c2ccccc2O)C1` (stereo not given): “inactive”.
The same measure, in the same setting: the same measure for `CCC(=O)O[C@@H](OP(=O)(CCCCc1ccccc1)CC(=O)N1C[C@H](C2CCCCC2)C[C@H]1C(=O)O)C(C)C` (stereo not given in full): “inactive”; for `CC1(C)S[C@@H]2[C@H](NC(=O)COc3ccccc3)C(=O)N2[C@H]1C(=O)O`: “inactive”; for `CCN1/C(=C/C=C/C=C/c2sc3ccccc3[n+]2CC)Sc2ccccc21`: 9.53 µM (active).
On the same count and under the same terms, the same measure for `Nc1nc(Cl)nc2c1ncn2C1CC(O)C(CO)O1` (stereo not given): “inactive”.
Consider `O=NCc1ccc([N+](=O)[O-])o1`, for which the Potency entry was “inactive”.

For a further assay, the system named is CP268. The description is as above. Particulars: P. falciparum in erythrocytes, SYBR Green DNA, 72 h; series mostly up to 28.7 µM. In outline:
as §1
On to `CO/N=C(/C(=O)N[C@@H]1C(=O)N2C(C(=O)O)=CCS[C@H]12)c1csc(N)n1`, for which the Potency result was “inactive”.
The same measure, in the same setting: the same measure for `Cc1cc(CC(C)CC(C)(C)C)n(O)c(=O)c1` (stereo not given): 2.69 µM (active); for `CC1CCC(C(C)C)C(OC(=O)c2ccccc2O)C1` (stereo not given): “inactive”; for `CO[C@@H]1[C@@H](OC2OC(C)C(OC3CC(C)(O)C(OC(=O)CC(C)C)C(C)O3)C(N(C)C)C2O)[C@@H](CC=O)C[C@@H](C)C(=O)/C=C\C2O[C@H]2C[C@@H](C)OC(=O)C[C@H]1OC(C)=O` (stereo not given in full): 8.49 µM (active).
Still for that read-out and setting: the same measure for `CCC(=O)O[C@@H](OP(=O)(CCCCc1ccccc1)CC(=O)N1C[C@H](C2CCCCC2)C[C@H]1C(=O)O)C(C)C` (stereo not given in full): “inactive”; for `CC1(C)S[C@@H]2[C@H](NC(=O)COc3ccccc3)C(=O)N2[C@H]1C(=O)O`: “inactive”; for `CCN1/C(=C/C=C/C=C/c2sc3ccccc3[n+]2CC)Sc2ccccc21`: 12 µM (active).
Same read-out and setting: the same measure for `Nc1nc(Cl)nc2c1ncn2C1CC(O)C(CO)O1` (stereo not given): “inactive”.
